These results are taken from PubChem BioAssay (NCATS).

One test deals with Tov112D. As to the kind of experiment: Primary qHTS to identify gynecologic anti-cancer compounds using libraries of approved drugs and bioactive compounds (AID 1345084). Note: nearly all actives have a fitted effect of over 55% in size. Note: potency is the fitted concentration of half-maximal effect. The conditions noted are these: Gynecologic cancer cell panel viability, ATPlite luminescence, 48 h; series mostly up to 57.5 µM. In a few lines: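 In this quantitative HTS, cell killing is estimated from loss of ATP-dependent luciferase light. Cells see five compound concentrations over a 48 h exposure.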
(In qHTS, concentration-response curves come from the screen itself.)

The nature of test [1]: Drug repurposing screens with cells derived from glioblastoma tumor samples (AID 1345199). For activity, negative = cell killing: % is set by controls: 0 for no effect and ±100 for the full control effect. Note: nearly all actives have a fitted effect of over 40% in size. Note: potency is the fitted concentration of half-maximal effect. To be noted: GBM patient neurospheres viability, ATP luminescence, 48 h. In a few lines: (§1)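 Four patient lines of CD133+ GBM neurospheres were screened at several concentrations; hits were retested in those lines plus three slower-growing GBM lines, using 48-hour treatment and ATP-based viability.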

The next test concerns astro. The test is described as above. To be noted: viability, ATP luminescence, 48 h; series mostly up to 45.9 µM. An outline of the steps:
as §1

For test [2], the target named is Nuclear receptor subfamily 1 group I member 2 (Rattus norvegicus) (UniProt Q9R1A7). Briefly: qHTS assay for small molecule activators of the rat pregnane X receptor (rPXR) signaling pathway (AID 651751; call rule not given here; note: 0% is about no effect). To be noted: rPXR reporter cells, luciferase (One-Glo), 24 h.
Test [3] in a line: qHTS assay for small molecule activators of the human pregnane X receptor (PXR) signaling pathway (AID 720659; call rule not given here; note: 0% is about no effect).
The nature of test [4]: qHTS assay to identify inhibitors of the type 1 interferon - major histocompatibility complex class I in skeletal muscle: Counter screen cell viability and HiBit confirmation (AID 1347412). Note: potency is the fitted concentration of half-maximal effect; nearly all actives have a fitted effect of over 60% in size. The conditions noted are these: iHSKM muscle cells + IFN-b, HiBiT or CellTiter-Glo, 24 h; Potency: HiBiT; Viability, at 45.9 µM (top of the series). In a few lines:
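CRISPR HLA-B*08:01-HiBit immortalized human myoblasts (C25cl48) stimulated with 4 ng/ml IFN-beta and compounds (12-point 1:3, top 46 uM final) for 24 h at 37 C. Duplicate plates read by HiBit lytic luminescence or CellTiter Glo ATP.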

Where [5] appears, read: at 45.9 µM (top of the series), tumour line B.
[6] abbreviates: at 45.9 µM (top of the series), tumour line D.
Setting [7] is: at 46.1 µM (top of the series), tumour line C.
[8] abbreviates: at 46 µM (top of the series), tumour line A.

“And” between values parts separate entries of the source, which are not always exact repeats. Equal entries are not always repeated. Unmarked numbers belong to inactive results. Results filed as inconclusive are left out. The source made the active and inactive calls. Unless noted, calls come from the whole dose curve; as a rule, active = well fitted curve in the direction sought with a large enough effect; inconclusive = small, poorly fitted or top-dose-only effect, or another doubt; inactive = no such curve, though single readings can be large; an effect the other way counts as inactive or inconclusive.

Chain of Nuclear receptor subfamily 1 group I member 2 (Rattus norvegicus) (Q9R1A7 whole entry, looked up): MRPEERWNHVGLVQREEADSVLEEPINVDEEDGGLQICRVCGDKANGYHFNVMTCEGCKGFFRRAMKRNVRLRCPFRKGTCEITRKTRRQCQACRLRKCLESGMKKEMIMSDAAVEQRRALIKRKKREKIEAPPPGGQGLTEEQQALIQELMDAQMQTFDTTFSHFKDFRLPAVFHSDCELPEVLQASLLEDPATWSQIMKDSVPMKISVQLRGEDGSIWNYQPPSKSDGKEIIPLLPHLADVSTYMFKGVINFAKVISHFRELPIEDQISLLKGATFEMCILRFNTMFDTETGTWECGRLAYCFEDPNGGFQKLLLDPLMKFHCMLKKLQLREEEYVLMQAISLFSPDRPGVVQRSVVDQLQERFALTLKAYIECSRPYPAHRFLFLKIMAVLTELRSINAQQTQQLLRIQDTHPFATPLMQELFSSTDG

As to `Cc1cc(CC(=O)O)c(C)n1-c1ccc(Cl)cc1`, the Potency entry in the test with Tov112D and in the test on astro was “inactive” in each case. Besides, the activity, negative = cell killing in test [1] (setting [5]) was -14.5%; in test [1] (setting [6]) it was 3.83%. The Potency in test [1] (tumour line A) is 25.1 µM (active).

In the case of `CCCCOC(=O)CC(CC(=O)OCCCC)(OC(C)=O)C(=O)OCCCC`, the Potency result in the test with Tov112D and in the test on astro was “inactive” throughout. In addition, the activity, negative = cell killing is -5.84% in test [1] (setting [5]), -7.23% in test [1] (setting [6]) and -12.4% in test [1] (setting [7]). Moreover, in test [2], the max response was 12%.

`CC1(C)OC[C@@H]2O[C@@]3(C(=O)O)OC(C)(C)O[C@H]3[C@@H]2O1`: the Potency entry with Tov112D and in the test on astro was “inactive” throughout. Further, the activity, negative = cell killing was 2.23% in test [1] (setting [5]), 2.89% in test [1] (setting [6]) and -11.9% in test [1] (setting [7]). Moreover, the max response in test [2] is 0.338%. Besides, in test [3], the call was inactive.

Regarding `CCCCN1C[C@H](O)[C@@H](O)[C@H](O)[C@H]1CO`, the Potency result with Tov112D and with astro was “inactive” in each case. Besides, the activity, negative = cell killing in test [1] (setting [5]) is -11.2%; in test [1] (setting [6]), -2.4%; in test [1] (setting [7]), -21.4%.

Consider `CN=C(N)NCCC[C@H](N)C(=O)O`, for which the activity, negative = cell killing in test [1] (setting [5]) is -4.01% and -7.28% and -14.2%; in test [1] (setting [6]) it was -19.7% and 0.377% and -12.4%; in test [1] (setting [8]), -28.1%; in test [1] (setting [7]), 8.15% and -7.9% and -1.89%. In the test on astro, the Potency result is “inactive”.

Regarding `C[C@H]1O[C@@H](O[C@H]2CC[C@@]3(C)[C@H](CC[C@@H]4[C@@H]3C[C@@H](O)[C@]3(C)[C@@H](C5=CC(=O)OC5)CC[C@]43O)C2)C[C@H](O)[C@@H]1O[C@H]1C[C@H](O)[C@H](O[C@H]2C[C@H](O)[C@H](O[C@@H]3O[C@H](CO)[C@@H](O)[C@H](O)[C@H]3O)[C@@H](C)O2)[C@@H](C)O1`, the results for the Potency (with Tov112D; in the test on astro; in test [4]) were 0.316 µM (active), 0.316 µM (active) and 0.198 µM (active), respectively.

Take `O=C(Nc1ncc([N+](=O)[O-])s1)c1cccs1`: the Potency in the test on astro is 15.8 µM (active).

Take `CC(C)CCCC(C)N` (configuration not stated): the activity, negative = cell killing is -9.11% in test [1] (setting [5]), -4% in test [1] (setting [6]), -26.4% in test [1] (setting [8]) and -27% in test [1] (setting [7]). The Potency entry with astro was “inactive”.

Take `Oc1ccc(Cl)cc1Cc1cc(Cl)ccc1O`: the Potency result in the test with Tov112D was “inactive”. Further, in the test with astro, the Potency is 11.2 µM (active). The max response in test [2] was -15% and -0.451%. In addition, the call in test [3] was inactive.

As for `CCN(CC)CCOc1ccc2c(c1)C(=O)c1cc(OCCN(CC)CC)ccc1-2`, the Potency entry in the test with astro is “inactive”.

Take `CCC(CC)(CC(=O)Nc1cccc(/C=C/c2nc(C3CCC3)cs2)c1)C(=O)O`: the Potency result with Tov112D is “inactive”. Further, the Potency in the test on astro is 15.8 µM (active).

On to `CN1CCc2cccc3c2[C@H]1Cc1ccc(O)c(O)c1-3`, for which the activity, negative = cell killing in test [1] (setting [7]) was -0.121%. Further, the results for the Potency (in test [1] (tumour line A); in the test with astro) were 11.2 µM (active) and 20 µM (active), respectively.

On to `CN(C)CCOC(c1ccc(Cl)cc1)c1ccccn1` (configuration not stated), for which the activity, negative = cell killing in test [1] (setting [5]) was -15.3%; in test [1] (setting [6]), -15.7%; in test [1] (setting [7]), 3.84%. Also, in test [1] (tumour line A), the Potency is 15.8 µM (active). Besides, the Potency entry in the test with astro is “inactive”.

`C[C@H]1[C@H]2CC[C@H]3[C@@H]4CC=C5C[C@@H](N(C)C)CC[C@]5(C)[C@H]4CC[C@]23CN1C`: the Potency result in the test with Tov112D and in the test with astro was “inactive” each time. For the same compound, the activity, negative = cell killing in test [1] (setting [5]) is 0.435%; in test [1] (setting [7]), -23.5%.

Regarding `Oc1c(Cl)cc(Cl)c(Cl)c1Cc1c(O)c(Cl)cc(Cl)c1Cl`, the Potency in the test with astro is 4.47 µM (active). Further, the call in test [3] was inactive.

For the compound `O=C1C(O)=C(O)C(=O)C(O)=C1O`, the activity, negative = cell killing in test [1] (setting [5]) is -1.83%; in test [1] (setting [6]) it was -8.56%; in test [1] (setting [8]), -7.89%; in test [1] (setting [7]), 12.8%.

As for `CC(C)n1c(/C=C/[C@@H](O)C[C@@H](O)CC(=O)O)c(-c2ccc(F)cc2)c2ccccc21`, the activity, negative = cell killing in test [1] (setting [5]) was -35.6%; in test [1] (setting [6]) it was -90.6%; in test [1] (setting [7]), -19.1%. Besides, the Potency in test [1] (tumour line A) is 11.2 µM (active).

Take `C[C@]12CCC(=O)C=C1C=C[C@@H]1[C@@H]2CC[C@@]2(C)[C@H]1CC[C@@]21CCC(=O)O1`: the Potency result in the test on Tov112D and with astro was “inactive” throughout. For the same compound, the activity, negative = cell killing in test [1] (setting [5]) was -20%.

For `O[C@@H](c1cc(C(F)(F)F)nc2c(C(F)(F)F)cccc12)[C@H]1CCCCN1`, the Potency with astro is 22.4 µM (active).

Take `CN1CCN(C2=Nc3cc(F)ccc3Cc3ccccc32)CC1`: the Potency entry in the test with Tov112D and in the test with astro was “inactive” throughout.

In the case of `O=C(CCN1CCN2CCCC2C1)N1c2ccccc2Sc2ccc(Cl)cc21` (configuration not stated), the Potency entry with Tov112D and in the test on astro was “inactive” in each case.

`CC(C)(C)CC(C)(C)c1ccc(O)c(-n2nc3ccccc3n2)c1`: the Potency entry in the test with Tov112D is “inactive”. Also, in test [2], the max response is 0.874%.

In the case of `C[C@@]12C(=O)OC(=O)[C@]1(C)C1CCC2O1`, the Potency was 14.1 µM (active) in the test on Tov112D and 0.631 µM (active) in the test with astro.

Regarding `CN1CCN(CCC(=O)N2c3ccccc3Sc3ccc(C(F)(F)F)cc32)CC1`, the Potency result in the test with astro is “inactive”.

In the case of `CCNC(=O)/C=C/c1cccc(Br)c1`, the activity, negative = cell killing in test [1] (setting [5]) is -10.7%; in test [1] (setting [6]), -16%; in test [1] (setting [7]) it was -17.6%. In addition, in the test with astro, the Potency entry was “inactive”.

Turning to `CCN(CC)CCOc1ccccc1C(=O)CCc1ccccc1`, the Potency result in the test with Tov112D and in the test on astro was “inactive” in each case.

`CCCCCCCCNC(C)C(O)c1ccc(SC(C)C)cc1` (configuration not stated): the Potency entry in the test with Tov112D is “inactive”. Also, in the test with astro, the Potency was 22.4 µM (active).

With `CCOC(=O)[C@H](CCc1ccccc1)N[C@@H](C)C(=O)N1[C@H](C(=O)O)C[C@H]2CCCC[C@@H]21`, the activity, negative = cell killing in test [1] (setting [6]) is 2.82%; in test [1] (setting [8]), -15.6%; in test [1] (setting [7]), 1.22% and -4.13%.

In the case of `CCCN(CCc1cccs1)[C@H]1CCc2c(O)cccc2C1`, the Potency result in the test with Tov112D and in the test on astro was “inactive” in each case.
